According to PubChem BioAssay AID488920 (Sanford-Burnham Center for Chemical Genomics, 2010):
The source made the active and inactive calls. No stated cut-off is given here; in the data, active means IC50 below about 3 µM; inactive means the rest.

Assay: luminescence signal interference by compounds, dose response, artefact control for SENP inhibitor project, biochemical (AID 488920)
Conditions: luminescence interference counterscreen, spectral interferers
For `COc1cc2c(cc1OC)-c1c(OC)c(OC)cc3c1C(C2)N(C)CC3` (stereo not drawn), the IC50 was > 5 µM (inactive). For `CCC(C)NC(=O)c1c(N)n(CCCOC)c2nc3ccccc3nc12` (stereo not drawn), the IC50 was > 5 µM (inactive). For `CCOC(=O)c1c(NS(=O)(=O)c2ccccc2)n(CCCOC)c2nc3ccccc3nc12`, the IC50 was > 5 µM (inactive).
